“And” between values parts separate entries of the source, which are not always exact repeats. Equal entries are not always repeated. Inconclusive results are not listed. Some structures have more than one record in an assay (separate samples or runs), and their calls can disagree. The source made the active and inactive calls. Calls follow the shape of the dose curve; as a rule, active = well fitted curve in the direction sought with a large enough effect in the repeat runs; inconclusive = weak or mixed curves; inactive = no such curve, though single readings can be large; an effect the other way counts as inactive or inconclusive.

Our source for the Potency and activity change, negative = inhibition values is PubChem BioAssay (Tox21).

In experiment [1] the target is Cytochrome P450 2C19 (Homo sapiens) (UniProt P33261). Description: Cytochrome P450 Family 2 Subfamily C Member 19 (CYP2C19) small molecule antagonists: luciferase reporter qHTS assay (AID 1671197). Also: nearly all actives have a fitted effect of over 65% in size. Also: potency is read from the fitted curve at half-maximal effect. As to activity change, negative = inhibition: series mostly up to about 120 µM. Summed up: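 Light output is proportional to CYP2C19 activity: proluciferin substrate is converted to luciferin, then detected by a luciferin detection reagent that also stops the 1 h, 37C NADPH-driven reaction. Ketoconazole serves as positive control.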
Background: Reporter assays use an easily measured gene product as a stand-in for the process of interest.

In experiment [2] the target is Cytochrome P450 2C9 (Homo sapiens) (UniProt P11712). Description: Cytochrome P450 Family 2 Subfamily C Member 9 (CYP2C9) small molecule antagonists: luciferase reporter qHTS assay (AID 1671198). Also: nearly all actives have a fitted effect of over 50% in size. Also: potency is read from the fitted curve at half-maximal effect. As to activity change, negative = inhibition: series mostly up to about 120 µM. Summed up: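 Enzyme-substrate mix preincubated with compound 10 min at room temperature; reaction started with NADPH regeneration solution, 1 h 37C. Luminescent luciferin product read after 20 min detection reagent.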

For experiment [3], the target named is Cytochrome P450 1A2 (Homo sapiens) (UniProt P05177). Description: Cytochrome P450 Family 1 Subfamily A Member 2 (CYP1A2) small molecule antagonists: luciferase reporter qHTS assay (AID 1671199). Also: nearly all actives have a fitted effect of over 50% in size. Also: potency is read from the fitted curve at half-maximal effect. As to activity change, negative = inhibition: series mostly up to about 120 µM. The method, boiled down:
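Human CYP1A2 activity measured with a P450-Glo proluciferin substrate; compounds in DMSO preincubated 10 min at room temperature with enzyme-substrate mix, then NADPH regeneration system added for 1 h. Luciferin detection reagent, 20 min, luminescence read.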

Experiment [4] concerns the target Voltage-gated inwardly rectifying potassium channel KCNH2 (Homo sapiens) (UniProt Q12809). In words: Human Ether-a-go-go-Related Gene (hERG) channel small molecule antagonists: fluorescence cell-based qHTS assay (AID 1671200). Also: nearly all actives have a fitted effect of over 50% in size. Also: potency is read from the fitted curve at half-maximal effect.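 As to activity change, negative = inhibition: hERG-expressing U2OS cells given a thallium stimulus after FluxOR II dye loading; series mostly up to about 77 µM.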 Summed up:
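In this thallium-flux screen, overnight-cultured U2OS cells bearing the channel are dye-loaded in darkness for an hour, rested 10 min at room temperature, and then monitored kinetically at 480/540 nm for two minutes post-stimulus.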
Background: Block of hERG is tested as a sign of cardiac risk.

In experiment [5] the target is Cytochrome P450 3A4 (Homo sapiens) (UniProt P08684). Description: Cytochrome P450 Family 3 Subfamily A Member 4 (CYP3A4) small molecule antagonists: luciferase reporter qHTS assay (AID 1671201). Also: series mostly up to about 120 µM; nearly all actives have a fitted effect of over 50% in size. The method, boiled down:
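CYP3A4 activity was followed with a P450-Glo proluciferin substrate. Test compounds in DMSO were preincubated 10 min; NADPH regeneration then ran 1 h, and light output was read 20 min after detection reagent.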
% is scaled to controls: 0 for no effect and ±100 for the full control effect.

Voltage-gated inwardly rectifying potassium channel KCNH2 (Homo sapiens), sequence (Q12809 whole entry, looked up): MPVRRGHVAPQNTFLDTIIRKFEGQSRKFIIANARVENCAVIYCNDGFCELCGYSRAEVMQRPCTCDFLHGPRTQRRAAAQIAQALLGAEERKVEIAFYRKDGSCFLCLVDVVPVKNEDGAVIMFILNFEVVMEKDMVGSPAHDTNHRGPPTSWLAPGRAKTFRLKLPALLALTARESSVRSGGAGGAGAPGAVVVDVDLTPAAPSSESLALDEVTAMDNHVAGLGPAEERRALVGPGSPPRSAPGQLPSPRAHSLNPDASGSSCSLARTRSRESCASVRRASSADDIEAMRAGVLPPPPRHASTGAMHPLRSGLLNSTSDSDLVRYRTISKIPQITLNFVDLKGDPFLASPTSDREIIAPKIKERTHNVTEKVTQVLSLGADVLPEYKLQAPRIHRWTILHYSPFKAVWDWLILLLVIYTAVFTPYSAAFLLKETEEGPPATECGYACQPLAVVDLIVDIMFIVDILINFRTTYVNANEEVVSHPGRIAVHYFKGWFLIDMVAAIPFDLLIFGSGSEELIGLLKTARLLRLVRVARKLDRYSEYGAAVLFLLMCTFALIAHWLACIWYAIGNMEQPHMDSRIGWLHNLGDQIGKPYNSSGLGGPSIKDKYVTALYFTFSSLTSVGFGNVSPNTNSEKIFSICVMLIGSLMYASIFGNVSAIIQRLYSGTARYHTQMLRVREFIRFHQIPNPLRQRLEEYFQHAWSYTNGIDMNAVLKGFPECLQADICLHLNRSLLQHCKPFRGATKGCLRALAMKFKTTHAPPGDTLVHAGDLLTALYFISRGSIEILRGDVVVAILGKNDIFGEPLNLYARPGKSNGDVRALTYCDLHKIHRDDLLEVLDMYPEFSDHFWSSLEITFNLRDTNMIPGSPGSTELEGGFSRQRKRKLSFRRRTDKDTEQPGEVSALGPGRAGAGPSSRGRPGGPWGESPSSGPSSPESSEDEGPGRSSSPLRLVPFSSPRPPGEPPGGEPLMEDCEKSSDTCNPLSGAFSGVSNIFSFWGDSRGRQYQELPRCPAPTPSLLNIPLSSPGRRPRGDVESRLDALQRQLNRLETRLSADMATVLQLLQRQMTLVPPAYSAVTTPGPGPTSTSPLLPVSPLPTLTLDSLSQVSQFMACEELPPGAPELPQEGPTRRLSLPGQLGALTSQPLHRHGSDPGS
Cytochrome P450 2C19 (Homo sapiens), sequence (P33261 whole entry, looked up): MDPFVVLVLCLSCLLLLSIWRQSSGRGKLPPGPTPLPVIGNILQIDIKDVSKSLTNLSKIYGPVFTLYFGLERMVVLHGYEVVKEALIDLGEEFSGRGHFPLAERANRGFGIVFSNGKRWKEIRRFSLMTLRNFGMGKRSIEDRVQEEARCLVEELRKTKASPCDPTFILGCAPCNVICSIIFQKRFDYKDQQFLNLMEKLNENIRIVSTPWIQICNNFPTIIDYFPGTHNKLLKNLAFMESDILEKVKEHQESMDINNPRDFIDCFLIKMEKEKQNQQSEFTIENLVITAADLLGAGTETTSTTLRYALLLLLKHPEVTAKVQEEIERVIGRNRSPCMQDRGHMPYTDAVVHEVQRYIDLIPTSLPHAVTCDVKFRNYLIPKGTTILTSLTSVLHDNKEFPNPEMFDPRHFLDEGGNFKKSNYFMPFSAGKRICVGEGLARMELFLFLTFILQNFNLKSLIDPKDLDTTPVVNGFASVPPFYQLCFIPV
Cytochrome P450 1A2 (Homo sapiens), sequence (P05177 whole entry, looked up): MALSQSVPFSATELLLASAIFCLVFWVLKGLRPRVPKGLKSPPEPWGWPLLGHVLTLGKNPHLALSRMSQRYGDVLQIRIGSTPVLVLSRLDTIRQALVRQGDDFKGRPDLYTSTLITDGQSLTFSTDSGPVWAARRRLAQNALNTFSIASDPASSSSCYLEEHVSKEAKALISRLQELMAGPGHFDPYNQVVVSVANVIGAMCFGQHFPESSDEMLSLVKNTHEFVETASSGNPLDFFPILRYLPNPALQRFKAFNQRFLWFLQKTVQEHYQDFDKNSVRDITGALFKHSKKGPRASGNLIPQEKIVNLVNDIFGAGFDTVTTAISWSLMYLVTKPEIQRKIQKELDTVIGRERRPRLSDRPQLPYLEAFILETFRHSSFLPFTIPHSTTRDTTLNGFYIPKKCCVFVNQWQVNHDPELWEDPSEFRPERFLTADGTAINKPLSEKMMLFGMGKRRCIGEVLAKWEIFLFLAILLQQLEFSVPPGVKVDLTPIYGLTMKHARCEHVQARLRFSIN
Cytochrome P450 2C9 (Homo sapiens), sequence (P11712 whole entry, looked up): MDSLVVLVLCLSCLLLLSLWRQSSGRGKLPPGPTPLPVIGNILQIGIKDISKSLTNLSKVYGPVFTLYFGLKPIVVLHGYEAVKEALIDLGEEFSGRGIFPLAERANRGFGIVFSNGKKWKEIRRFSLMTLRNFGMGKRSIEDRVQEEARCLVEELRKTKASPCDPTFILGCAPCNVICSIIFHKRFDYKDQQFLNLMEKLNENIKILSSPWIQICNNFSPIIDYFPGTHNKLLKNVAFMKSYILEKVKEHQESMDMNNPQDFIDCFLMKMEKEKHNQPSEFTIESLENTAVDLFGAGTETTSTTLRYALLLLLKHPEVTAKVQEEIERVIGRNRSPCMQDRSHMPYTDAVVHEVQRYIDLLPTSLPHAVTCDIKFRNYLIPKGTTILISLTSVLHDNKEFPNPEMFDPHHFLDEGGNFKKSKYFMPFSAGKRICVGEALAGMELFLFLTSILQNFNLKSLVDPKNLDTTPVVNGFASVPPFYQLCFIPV
Cytochrome P450 3A4 (Homo sapiens), sequence (P08684 whole entry, looked up): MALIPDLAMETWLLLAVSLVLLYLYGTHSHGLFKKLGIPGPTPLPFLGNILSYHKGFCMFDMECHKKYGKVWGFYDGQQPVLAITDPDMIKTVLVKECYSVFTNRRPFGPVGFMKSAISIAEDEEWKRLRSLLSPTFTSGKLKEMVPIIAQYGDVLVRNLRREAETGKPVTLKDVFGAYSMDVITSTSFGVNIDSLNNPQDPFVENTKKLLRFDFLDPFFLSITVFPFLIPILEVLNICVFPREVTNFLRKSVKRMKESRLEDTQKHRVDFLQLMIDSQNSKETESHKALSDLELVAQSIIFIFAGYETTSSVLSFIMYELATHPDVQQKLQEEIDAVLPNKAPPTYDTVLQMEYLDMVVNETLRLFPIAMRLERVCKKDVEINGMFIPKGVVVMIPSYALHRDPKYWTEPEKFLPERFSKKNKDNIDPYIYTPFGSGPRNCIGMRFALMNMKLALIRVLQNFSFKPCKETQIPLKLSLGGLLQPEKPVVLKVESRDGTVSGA

For the compound `C=C(C)C(=O)OCCOC(=O)C(=C)C`, the Potency entry in experiment [1], in experiment [2] and in experiment [4] was “inactive” each time. The Potency result in experiment [3] was “inactive and 35.6 µM (active)”.
Regarding `CCCc1c(OCCCCc2nn[nH]n2)ccc(C(C)=O)c1O`, the Potency in experiment [1] was 159 nM (active) and 174 nM (active); in experiment [2] it was 159 nM (active) and 246 nM (active); in experiment [3], 35.6 µM (active) and 30.9 µM (active). In experiment [4], the Potency entry is “inactive”.
`C[Si](C)(C)O[Si](C)(C)C`: the Potency entry in experiment [1], in experiment [2], in experiment [3] and in experiment [4] was “inactive” in each case.
As to `c1cc(N(CC2CO2)CC2CO2)ccc1OCC1CO1` (centres undefined), the Potency result in experiment [1] was “inactive and 79.6 µM (active)”; in experiment [2], 63.4 µM (active) and 39.9 µM (active); in experiment [3], 63.3 µM (active). Further, the Potency entry in experiment [4] is “inactive”.
Turning to `c1ccc(Nc2ccccc2)cc1`, the Potency in experiment [1] was 4.48 µM (active) and 22.4 µM (active); in experiment [2], 35.6 µM (active) and 39.9 µM (active); in experiment [3] it was 35.6 µM (active). In addition, the Potency entry in experiment [4] was “inactive”.
Turning to `CC(=O)Oc1ccccc1C(=O)Nc1ncc([N+](=O)[O-])s1`, the Potency in experiment [1] was 3.63 µM (active) and 2.45 µM (active); in experiment [2], 4.57 µM (active) and 2.75 µM (active); in experiment [3], 6.46 µM (active) and 7.76 µM (active). Moreover, the Potency result in experiment [4] is “inactive”.
Consider `OC1CCCCCCCCCCC1`, for which the Potency result in experiment [1], in experiment [2] and in experiment [4] was “inactive” in each case. The Potency in experiment [3] is 25.2 µM (active).
As for `CN(C)CCN(Cc1cccs1)c1ccccn1`, the Potency entry in experiment [1] and in experiment [2] was “inactive” each time. Further, in experiment [3], the Potency entry was “inactive and 27.5 µM (active)”.
Turning to `c1ccc2sc(SSN3CCOCC3)nc2c1`, the Potency in experiment [1] was 17.8 µM (active); in experiment [2] it was 15.9 µM (active) and 11.2 µM (active); in experiment [3], 20 µM (active) and 22.4 µM (active). The Potency entry in experiment [4] is “inactive”.
With `COc1ccccc1/C=C/C=O`, the Potency in experiment [1] was 39.9 µM (active); in experiment [3], 29 µM (active) and 25.2 µM (active). Further, the Potency result in experiment [2] and in experiment [4] was “inactive” throughout.
With `CCOCCOCCO`, the Potency in experiment [1] is 36.6 µM (active) and inactive. Further, the Potency result in experiment [2], in experiment [3] and in experiment [4] was “inactive” throughout.
For the compound `CCCCNS(=O)(=O)c1ccccc1`, the Potency in experiment [1] was 7.01 µM (active) and 17.8 µM (active); in experiment [2], 35.1 µM (active) and 35.6 µM (active). In addition, the Potency result in experiment [3] and in experiment [4] was “inactive” throughout.
Take `c1ccncc1`: the Potency result in experiment [1], in experiment [2], in experiment [3] and in experiment [4] was “inactive” each time.
For `CCCCCCCCCC(=O)OC`, the Potency result in experiment [1], in experiment [2], in experiment [3] and in experiment [4] was “inactive” throughout.
For the compound `c1ccc2c(c1)c1cccc3ccc4cccc2c4c31`, the Potency in experiment [1] was 88.8 µM (active) and inactive; in experiment [3], 112 nM (active) and 20 nM (active). The Potency result in experiment [2] and in experiment [4] was “inactive” throughout.
In the case of `O=CCc1ccccc1`, the Potency was 19.9 µM (active) and 5.64 µM (active) in experiment [1]; 25 µM (active) and 5.03 µM (active) in experiment [2]; 39.9 µM (active) in experiment [3]. In experiment [4], the Potency entry was “inactive”.
For `O=C(Nc1ccc([N+](=O)[O-])cc1Cl)c1cc(Cl)ccc1O`, the values for the activity change, negative = inhibition in experiment [1] and in experiment [3] were -2.19% [at 23.6 µM] (inactive) and -15.9% [at 23.6 µM] (inactive), respectively. Further, the Potency in experiment [2] was 25.2 µM (active); in experiment [3], 20 µM (active). Besides, the Potency result in experiment [4] was “inactive”.
Turning to `CC(C)OC=O`, the Potency entry in experiment [1], in experiment [2], in experiment [3] and in experiment [4] was “inactive” throughout.
Turning to `Cc1cccc(N(C)C(=S)Oc2ccc3ccccc3c2)c1`, the Potency in experiment [1] is 1.26 µM (active) and 977 nM (active); in experiment [2], 8.94 µM (active) and 6.92 µM (active); in experiment [3], 10 µM (active) and 9.77 µM (active).
Turning to `CC(C)OC(=O)C(C)(C)Oc1ccc(C(=O)c2ccc(Cl)cc2)cc1`, the Potency was 8.94 µM (active) and 5.49 µM (active) in experiment [1]; 3.56 µM (active) and 1.74 µM (active) in experiment [2]; 35.6 µM (active) in experiment [3]; 27.5 µM (active) and 8.49 µM (active) in experiment [4].
`COC(=O)c1ccccc1`: the Potency result in experiment [1], in experiment [2], in experiment [3] and in experiment [4] was “inactive” in each case.
Take `Cc1ncc[nH]1`: the Potency in experiment [1] is 39.8 µM (active) and inactive. The Potency entry in experiment [2], in experiment [3] and in experiment [4] was “inactive” throughout.
For the compound `Nc1ccc(Cl)cc1Cl`, the Potency entry in experiment [1], in experiment [2] and in experiment [4] was “inactive” each time. Moreover, the Potency in experiment [3] is 31.4 µM (active) and 39.9 µM (active).
With `Cc1cccc(C(=O)O)c1`, the Potency entry in experiment [1], in experiment [2], in experiment [3] and in experiment [4] was “inactive” throughout.
Take `CC(=O)O[C@]1(C(C)=O)CC[C@H]2[C@@H]3C=C(Cl)C4=CC(=O)[C@@H]5C[C@@H]5[C@]4(C)[C@H]3CC[C@@]21C`: the Potency entry in experiment [1] was “inactive and 39.9 µM (active)”; in experiment [2] it was 15.9 µM (active) and 31.7 µM (active) and 13.8 µM (active). Also, the Potency result in experiment [3] and in experiment [4] was “inactive” each time.
`NC=O`: the Potency entry in experiment [1], in experiment [2], in experiment [3], in experiment [4] and in experiment [5] was “inactive” in each case.
